Assay results taken from PubChem BioAssay AID1159580 (chemical genetic matrix, 2015).
Several values for one entry are separate records, joined by “and”; a condition that tells them apart may be missing. Equal entries are not always repeated. The campaign covered roughly 5,500 compounds. About 2,000 (36%) were called active. Roughly 18% stayed inconclusive and do not appear here. Cut-off read from the data, not from the text of the source: active = normalized growth mostly below about 0.91 (no sharp cut-off); inconclusive = no clear call, values can overlap the other calls; inactive = mostly above about 0.92. This is one part of the list.

Assay: chemical genetic growth profiling, strain panel (AID 1159580);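 note: tested at 20 µM; growth read once vehicle control cultures reached saturation at 30 °C; 1 = growth at the plate median or of vehicle wells; lower values mean less growth of the strain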
Details: S. cerevisiae deletion strains, growth OD

Measured: normalized growth

CO[C@H]1C[C@H](O[C@H]2[C@H](C)[C@@H](OC3O[C@H](C)C[C@H](N(C)C)[C@H]3OC(C)=O)[C@@H](C)C[C@]3(CO3)C(=O)[C@H](C)[C@@H](OC(C)=O)[C@@H](C)[C@@H](C)OC(=O)[C@@H]2C)O[C@@H](C)[C@@H]1OC(C)=O (some centres undefined)
inactive: locus YAL021C, strain ccr4, active compounds read low 0.998 | locus YAL026C, strain drs2, active compounds read low 1.01 | locus YAL030W, strain snc1, active compounds read low 0.989 | locus YBL061C, strain skt5, active compounds read low 1 | locus YBR009C, strain hhf1, active compounds read low 0.997 | locus YBR021W, strain FUR4, active compounds read low 0.996 | locus YBR023C, strain chs3, active compounds read low 0.996 | locus YBR171W, strain sec66, active compounds read low 1.01 | locus YBR229C, strain ROT2, active compounds read low 1.01 | locus YBR231C, strain swc5, active compounds read low 0.996 | locus YBR279W, strain paf1, active compounds read low 1 | locus YCL011C, strain gbp2, active compounds read low 1.01 | locus YCL016C, strain dcc1, active compounds read low 1 | locus YCL029C, strain bik1, active compounds read low 0.997 | locus YCL061C, strain MRC1, active compounds read low 0.992 | locus YCL069W, strain vba3, active compounds read low 0.994 | locus YCR088W, strain abp1, active compounds read low 0.994 | locus YDL005C, strain med2, active compounds read low 0.985 | locus YDL035C, strain GPR1, active compounds read low 1.01 | locus YDL040C, strain nat1, active compounds read low 0.998 | locus YDL074C, strain BRE1, active compounds read low 1 | locus YDL101C, strain DUN1, active compounds read low 1.01 | locus YDL134C, strain PPH21, active compounds read low 1 | locus YDL185W, strain tfp1, active compounds read low 0.981 | locus YDL192W, strain arf1, active compounds read low 0.989 | locus YDR001C, strain nth1, active compounds read low 0.992 | locus YDR069C, strain doa4, active compounds read low 0.998 | locus YDR101C, strain arx1, active compounds read low 1.01 | locus YDR137W, strain rgp1, active compounds read low 1 | locus YDR159W, strain sac3, active compounds read low 0.997 | locus YDR162C, strain NBP2, active compounds read low 1 | locus YDR195W, strain ref2 1 | locus YDR297W, strain sur2, active compounds read low 0.991 | locus YDR318W, strain mcm21, active compounds read low 0.993 | locus YDR334W, strain swr1, active compounds read low 1 | locus YDR335W, strain msn5, active compounds read low 0.998 | locus YDR388W, active compounds read low 0.979 | locus YDR392W, strain spt3, active compounds read low 0.996 | locus YDR502C, strain sam2, active compounds read low 0.977 | locus YEL003W, strain gim4, active compounds read low 1 | locus YEL037C, strain rad23, active compounds read low 0.998 | locus YEL061C, strain CIN8 (second series), active compounds read low 1 | locus YEL061C, strain CIN8, active compounds read low 1.01 | locus YER015W, strain faa2, active compounds read low 0.998 | locus YER016W, strain bim1, active compounds read low 0.997 | locus YER110C, active compounds read low 0.988 | locus YER111C, strain swi4, active compounds read low 1.01 | locus YER155C, strain BEM2 (second series), active compounds read low 0.994 | locus YER155C, strain BEM2, active compounds read low 1.01 | locus YER167W, strain BCK2, active compounds read low 1 | locus YFR010W, strain ubp6, active compounds read low 1.01 | locus YGL078C, strain dbp3, active compounds read low 0.984 | locus YGL086W, strain mad1, active compounds read low 1 | locus YGL167C, strain pmr1, active compounds read low 0.996 | locus YGL173C, strain kem1, active compounds read low 1.01 | locus YGL227W, strain vid30, active compounds read low 1.02 | locus YGL240W, strain doc1, active compounds read low 1.01 | locus YGL248W, strain PDE1, active compounds read low 1.01 | locus YGL253W, strain hxk2, active compounds read low 0.991 | locus YGR078C, strain PAC10, active compounds read low 1.01 | locus YGR135W, strain pre9, active compounds read low 0.986 | locus YGR252W, strain gcn5, active compounds read low 0.933 | locus YHR013C, strain ard1, active compounds read low 0.986 | locus YHR027C, strain rpn1, active compounds read low 0.995 | locus YHR030C, strain SLT2, active compounds read low 1.01 and 0.973 | locus YHR079C, strain IRE1 (second series), active compounds read low 0.992 | locus YHR079C, strain IRE1, active compounds read low 0.987 | locus YHR094C, strain hxt1, active compounds read low 0.988 | locus YHR129C, strain ARP1, active compounds read low 1.01 | locus YHR142W, strain chs7, active compounds read low 1.01 | locus YHR200W, strain rpn10, active compounds read low 0.992 | locus YIL066C, strain RNR3, active compounds read low 1.01 | locus YIL073C, strain SPO22, active compounds read low 1 | locus YIL125W, strain kgd1, active compounds read low 0.988 | locus YIR030C, strain dcg1, active compounds read low 1 | locus YJL092W, strain hpr5, active compounds read low 1 | locus YJL095W, strain BCK1 (second series), active compounds read low 0.99 | locus YJL095W, strain BCK1, active compounds read low 1.01 and 0.973 | locus YJL115W, strain asf1, active compounds read low 1.02 | locus YJL129C, strain trk1, active compounds read low 0.979 | locus YJL134W, strain LCB3, active compounds read low 1 | locus YJL154C, strain vps35, active compounds read low 0.987 | locus YJL164C, strain tpk1, active compounds read low 1 | locus YJL166W, strain qcr8, active compounds read low 1 | locus YJL168C, strain set2, active compounds read low 0.994 | locus YJL187C, strain SWE1 (second series), active compounds read low 1.01 | locus YJL187C, strain SWE1, active compounds read low 1 | locus YJR043C, strain POL32, active compounds read low 0.986 | locus YJR066W, strain TOR1, active compounds read low 0.955
